# Results taken from the emibetuzumab library of Makowski et al. (2022).
# This is one part of the list. No count for the full screen is at hand.
# B1: VH:VL chains; a variant is named by its letters at X, in order (parent)
# chain 1: QVQLVQSGAEVKKPGASVKVSCKASGYTFTDYXMHWVRQAPGQGLEWMGXVNPNXXXTTYNQKFEGRVTMTTDTSTSTAYMELRSLRSDDTAVYYCARXNXLDXWGQGTTVTVSS
# chain 2: DIQMTQSPSSLSASVGDRVTITCSVSSSVSSIYLHWYQQKPGKAPKLLIYSTSNLASGVPSRFSGSGSGTDFTLTISSLQPEDFATYYCQVYSGYPLTFGGGTKVEIK
# Variants of: B1
# Assay: yeast display scFab, FACS + sequencing
# Conditions: with MET
# Summary of the method: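 Antigen binding was called positive for sequences present in both antigen-positive samples and negative for those present only in the input. These calls came from deep sequencing, in two replicates, of round-3 sorted and input populations from a heavy-chain CDR mutant scFab yeast surface library. The library was first enriched twice magnetically on HGFR-Fc-coated Protein A beads and then by FACS, gating the top 50% antigen-positive cells after 3 h labelling at room temperature with 1 nM HGFR-Fc plus anti-Myc in PBSB with 1% milk.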
row,Variant,antigen binding call
1,DRGGDDVV,no binding
2,YRARSAGY,binds
3,YRTKGAVY,binds
4,DREEGAVY,no binding
5,YRTRSAVY,binds
6,YRARSAVY,binds
7,SEARSAVY,no binding
8,SEREADWF,no binding
9,VAGTGDWF,no binding
10,AETKGDGA,no binding
11,DGGRSAVF,no binding
12,DRRGDAVA,no binding
13,FREGSAVA,no binding
14,FRRGSALA,binds
15,FRRTDFVA,no binding
16,ARRGSDLA,no binding
17,FRRGSAVA,binds
18,FRRGDAVA,binds
19,DGGTNDGA,no binding
20,DAAGADWY,no binding
21,YRGRSSWS,binds
22,DRKGGDWS,no binding
23,AAAGGSWS,no binding
24,YRKGGSWS,binds

row,Variant,antigen binding call
1,YRAAGSWS,binds
2,YRARGSWS,binds
3,VRTEDSWS,no binding
4,VAEKGDGA,no binding
5,YAEGGYGV chain 1 V68I,no binding
6,DTTGSDWY,no binding
7,VEGGGDVA,no binding
8,SEARSDWF,no binding
9,VAGTGDAA,no binding
10,SATTDSVD,no binding
11,VRAGGDVF,no binding
12,SEARSAWS,no binding
13,YRARSAWS,binds
14,VEKGGDVS,no binding
15,YRKKTDWS,no binding
16,VRARGDVS,binds
17,SEARSSWS,no binding
18,YRAEGAWS,binds
19,YRARSSWS,binds
20,FAEGDDVA,no binding
21,ATTGGDGV,no binding
22,VGGTGSGY,no binding
23,VTEGGDVY,no binding
24,VEKGGDAA,no binding

row,Variant,antigen binding call
1,VTERDDAV,no binding
2,YAATADSS,no binding
3,YRARGAAS,binds
4,VAATADSS,binds
5,YRARGAVS,binds
6,DAATADSS,no binding
7,YRARGSVS,binds
8,YAEESDGS,no binding
9,STGEDDVY,no binding
10,DEEEGSAA,no binding
11,YRARGAGS,binds
12,YKARGAWS,binds
13,YRARGAWS,binds
14,YEEGTDWY,no binding
15,DREEGDGV,no binding
16,DEAGTAVA,no binding
17,VAGRSFGS,no binding
18,VRGRAAGD,binds
19,VRAGDSLS,no binding
20,VKRGSSGD,binds
21,VRGRSSGS,binds
22,VRGRDYGD,no binding
23,VRRGGSGS,binds
24,VKRRDSGD,no binding

row,Variant,antigen binding call
1,VRTGAVGD,no binding
2,ARRGGSGS,no binding
3,VERGGFGS,no binding
4,AKGTASGD,no binding
5,VEKEGDAD,no binding
6,VKEKGDWV,no binding
7,DARGGDAA,no binding
8,VAATASWV,no binding
9,SEARSDGS,no binding
10,VTGTGDAD,no binding
11,DRGRDAWS,no binding
12,VRRGGSGD,binds
13,VRERGAGS,binds
14,VRTEDDWS,no binding
15,VRGRSAWS,binds
16,VRAGGSGD,binds
17,VRERGDGS,no binding
18,VRERGDAS,no binding
19,SREAADWA,no binding
20,SEARSDWA,no binding
21,AARADSGY,no binding
22,VAATAAGA,no binding
23,DKTKGDWV,no binding
24,VRRGSAGD,binds

row,Variant,antigen binding call
1,VRAGAAGV,no binding
2,VRAGAAGS,binds
3,VRRGSSGD,binds
4,ARRGSAVS,no binding
5,VRRGSAGS,binds
6,VEGTSSGD,no binding
7,VRAGADGV,no binding
8,VTTKSAGD,no binding
9,VRAGDDGS,no binding
10,DKGEGAGV,no binding
11,STAESDVA,no binding
12,VRRETVSD,no binding
13,VRRAADSD,no binding
14,YRRGGSGD,binds
15,VRRGSASD,binds
16,SAGEGDVF,no binding
17,DRGRGSAD,binds
18,DEGGTSAD,no binding
19,VKAGASAD,no binding
20,FTGRAAAV,no binding
21,FKGRGFVV,no binding
22,FRGRASAD,binds
23,VKGRGSAD,binds
24,VKEGGSAD,no binding

row,Variant,antigen binding call
1,FKGRGAAV,binds
2,DTGTSAAF,no binding
3,STGEADAS,no binding
4,YAEESDWV,no binding
5,ATGGAAGD,no binding
6,VGGTSDGA,no binding
7,VKGRGVVD,binds
8,FKGRGAAD,binds
9,FKGRGSAD,binds
10,FAGRGSAD,binds
11,VKTKGVVD,no binding
12,FAGRGSSD,no binding
13,FTGRGSAD,no binding
14,VAGRGVGD,no binding
15,VAGGDDAV,no binding
16,FAEGAAGD,no binding
17,VGGTSSLD,no binding
18,DKRKGVSD chain 1 S88F,no binding
19,ATGRADGV,no binding
20,FRGRGSAD,binds
21,AAGRSDLV chain 1 R67H,no binding
22,FAGRSDWV chain 1 R67H,no binding
23,SEGGDAGD,no binding
24,SETTDAGD,no binding

row,Variant,antigen binding call
1,FRTRDAGD,binds
2,YRTRDSLD,binds
3,YTTRDDSD,no binding
4,FRTRDVGF,no binding
5,SRTRDAGD,binds
6,YRTRDSVA,binds
7,STEASYLS,no binding
8,VGRATVGS,no binding
9,FTRRSSLF chain 1 V111I,no binding
10,FTTRDDSD,no binding
11,FRTRDSLD,binds
12,FRTRDALD,binds
13,YRTRDSVD,binds
14,FRGRDFLD,no binding
15,SARKGDVA,no binding
16,VTGTGDVY,no binding
17,STGGDDGF,no binding
18,YAGGDDAV,no binding
19,DTKAADGV,no binding
20,YRGKDASD,binds
21,DRAGDASD,no binding
22,YRAGSASD,binds
23,YRAGAASD,binds
24,YREGDASD,no binding

row,Variant,antigen binding call
1,AARADDAA,no binding
2,SEARSDAA,no binding
3,YAGEGFGV,no binding
4,VRERGAWD,binds
5,VKKTGDLY,no binding
6,VRERGASD,binds
7,VRERGSWD,binds
8,VKAGGDVY,no binding
9,VKAGGSLY,binds
10,VTERGSLD,no binding
11,VGGTSSSA,no binding
12,AGGTSYSV,no binding
13,SARADSGV,no binding
14,VTGGDYAV,no binding
15,DEGTGAVA,no binding
16,VRERGSLY,binds
17,VRKGGSVY,no binding
18,SEARSSSD,no binding
19,YRRGGSWD,binds
20,YRARGSWD,binds
21,YRARSSSD,binds
22,YRARSSWD,binds
23,VAREDDLS,no binding
24,VEGGGDGA,no binding

row,Variant,antigen binding call
1,ATGRADVY,no binding
2,VEEASSWA,no binding
3,SGGGNDLA chain 1 R87K,no binding
4,YRAGSSWD,binds
5,YRAGDSWD,binds
6,YRRGASWD,binds
7,YRRGDAWD,binds
8,DRAGDSWA,no binding
9,YAAGSSWD,no binding
10,DRAGDSWD,no binding
11,DETKGDWD,no binding
12,YRAKGSWD,binds
13,YEGAASWF,no binding
14,YRRGDSWD,binds
15,YRARGAWD,binds
16,YRAGGSWF,binds
17,VTGTGDWV,no binding
18,VEEEGSVV,no binding
